According to PubChem BioAssay AID588651 (The Scripps Research Institute Molecular Screening Center, 2011):
Calls of active or inactive are those of the source. Cut-off read from the data, not from the text of the source: active = inhibition above about 65%; inactive = the rest.

System: Fam108b
Experiment: Fam108b inhibition by ABPP, late-stage follow-up, biochemical, gel-based ABPP, recombinant soluble Fam108b, HTS hits, complex proteome (AID 588651);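 note: Fam108b spiked into mouse brain membrane proteome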
Conditions: FP-rhodamine labeling in proteome, at 20 µM, hits give high values

| SMILES | inhibition |
| --- | --- |
| Oc1ccccc1C1Nc2cccc3cccc(c23)N1 | 0% (inactive) |
| CN(c1ccccc1)S(=O)(=O)c1ccc(NC(=O)c2ccc(-c3ccccc3)cc2)cc1 | 40% (inactive) |
| Cc1cc(Nc2ccc(Cl)cc2)nc(NCc2ccccc2)n1 | 0% (inactive) |
| O=C1C(SCCO)=C(SCCO)C(=O)c2ccccc21 | 50% (inactive) |
| CC1CCN(S(=O)(=O)c2ccc(C(=O)Nc3ccccc3-c3nc4ccccc4[nH]3)cc2)CC1 | 0% (inactive) |
| COc1cccc(C=NNC(=O)c2[nH]c(C)c(C(=O)NN=Cc3cccc(OC)c3O)c2C)c1O | 75% (active) |
| N=c1oc2cc(O)ccc2cc1C(=O)Nc1ccc(Br)cc1 | 0% (inactive) |
| Cc1ccccc1NC1=C/C(=N\S(=O)(=O)c2cccs2)c2ccccc2C1=O | 0% (inactive) |
| Oc1ccc(C2Nc3cccc4cccc(c34)N2)c(O)c1 | 0% (inactive) |
| COc1cccc(C=NNc2nc(Nc3ccc([N+](=O)[O-])cc3)nc(N3CCCC3)n2)c1O | 65% (active) |
| COc1cccc(-n2c(SCc3cc(=O)oc4cc(O)c(O)cc34)nc3ccccc3c2=O)c1 | 10% (inactive) |
| Cc1nc2scc(-c3ccccc3)c2c(=O)o1 | 80% (active) |
| Cc1nc2scc(-c3ccc(Cl)cc3)c2c(=O)o1 | 95% (active) |
| COc1ccc2ccccc2c1C(O)c1nccn1C (centres undefined) | 0% (inactive) |
| Nc1ccc2nc(-c3cccc(-c4nc5ccc(N)cc5[nH]4)c3)[nH]c2c1 | 30% (inactive) |
| CCN(CC)S(=O)(=O)c1cc(NC(=O)COC(=O)c2sc3ccccc3c2Cl)ccc1C | 10% (inactive) |
| COc1cccc2c1C(=O)c1c(O)c3c(c(O)c1C2=O)C[C@@](O)(C(=O)CO)C[C@@H]3O[C@H]1C[C@H](N)[C@H](O)[C@H](C)O1 | 0% (inactive) |

| SMILES | inhibition |
| --- | --- |
| COc1ccc(/C=C2\SC(=S)N(CC(=O)OCC(=O)Nc3cc(Cl)cc(Cl)c3)C2=O)cc1 | 0% (inactive) |
| Nc1cc(C(=O)O)c(N)c2c1C(=O)c1ccccc1C2=O | 0% (inactive) |
| O=C(NCC1CC1)c1ccc(Nc2nc3ccc(Br)cc3[nH]2)cc1 | 0% (inactive) |
| Cc1ccc(-c2csc3nc(C(C)C)oc(=O)c23)c(C)c1 | 90% (active) |
| Nc1c(S(=O)(=O)c2cccc(Cl)c2)c2nc3ccccc3nc2n1N=Cc1ccc(O)c(O)c1 | 75% (active) |
| Oc1ccccc1-c1nc2c3ccccc3c3ccccc3c2[nH]1 | 0% (inactive) |
| Brc1csc(C=NNc2nc3ccccc3s2)c1 | 0% (inactive) |
| O=c1ccc2cc3c([nH]c4ccc(Br)cc43)oc-2c1O | 10% (inactive) |
| O=C(Nc1ccc(-c2csc(Nc3cccc(C(F)(F)F)c3)n2)cc1)c1cccc(C(F)(F)F)c1 | 95% (active) |
| CCc1cc(C(Cc2ccc3ccccc3n2)=NO)c(O)cc1O | 0% (inactive) |
| COc1ccc(NC(=S)Nc2ccc3nsnc3c2)cc1 | 0% (inactive) |
| CCNc1ccc2noc3c2c1C(=O)c1ccccc1-3 | 0% (inactive) |
| O=C(Nc1ccc(-c2csc(Nc3ccccc3)n2)cc1)c1cc([N+](=O)[O-])cc(C(F)(F)F)c1 | 60% (inactive) |
| CSC[C@@H]1NC(=S)N(c2ccc(C)cc2)C1=O | 0% (inactive) |
| O=C1C(Cl)=C(Nc2ccc3cn[nH]c3c2)C(=O)c2ccccc21 | 0% (inactive) |
| COc1cc2c(cc1NC(=S)Nc1cccc(C(F)(F)F)c1)oc1ccccc12 | 20% (inactive) |
| COc1ccc(/C=C/C(=O)OCC(=O)Nc2cccc(Oc3ccccc3)c2)c(OC)c1 | 30% (inactive) |
